PubChem BioAssay
Several values for one entry are separate records, joined by “and”; a condition that tells them apart may be missing. Identical values can stand only once. Activity calls are given as the source filed them.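 The calls were made as follows: active = mean duplicate potentiation above the buffer control mean plus 5 SD of buffer wells; inactive = the rest.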

target: Potassium voltage-gated channel subfamily KQT member 2 (Rattus norvegicus) (UniProt O88943); assay: KCNQ2 thallium flux enhancement – KCNQ2-CHO-K1 cells, selectivity assay for KCNQ1 potentiator project (AID 493009); details: FluxOR thallium flux fluorescence, at 10 µM; hits give high values, scaled: buffer 0, activator control 100;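 also: assay conditions were tuned for KCNQ1 rather than KCNQ2 modulators; signal is max minus min fluorescence divided by baseline after thallium stimulus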
Sequence (O88943 whole entry, looked up): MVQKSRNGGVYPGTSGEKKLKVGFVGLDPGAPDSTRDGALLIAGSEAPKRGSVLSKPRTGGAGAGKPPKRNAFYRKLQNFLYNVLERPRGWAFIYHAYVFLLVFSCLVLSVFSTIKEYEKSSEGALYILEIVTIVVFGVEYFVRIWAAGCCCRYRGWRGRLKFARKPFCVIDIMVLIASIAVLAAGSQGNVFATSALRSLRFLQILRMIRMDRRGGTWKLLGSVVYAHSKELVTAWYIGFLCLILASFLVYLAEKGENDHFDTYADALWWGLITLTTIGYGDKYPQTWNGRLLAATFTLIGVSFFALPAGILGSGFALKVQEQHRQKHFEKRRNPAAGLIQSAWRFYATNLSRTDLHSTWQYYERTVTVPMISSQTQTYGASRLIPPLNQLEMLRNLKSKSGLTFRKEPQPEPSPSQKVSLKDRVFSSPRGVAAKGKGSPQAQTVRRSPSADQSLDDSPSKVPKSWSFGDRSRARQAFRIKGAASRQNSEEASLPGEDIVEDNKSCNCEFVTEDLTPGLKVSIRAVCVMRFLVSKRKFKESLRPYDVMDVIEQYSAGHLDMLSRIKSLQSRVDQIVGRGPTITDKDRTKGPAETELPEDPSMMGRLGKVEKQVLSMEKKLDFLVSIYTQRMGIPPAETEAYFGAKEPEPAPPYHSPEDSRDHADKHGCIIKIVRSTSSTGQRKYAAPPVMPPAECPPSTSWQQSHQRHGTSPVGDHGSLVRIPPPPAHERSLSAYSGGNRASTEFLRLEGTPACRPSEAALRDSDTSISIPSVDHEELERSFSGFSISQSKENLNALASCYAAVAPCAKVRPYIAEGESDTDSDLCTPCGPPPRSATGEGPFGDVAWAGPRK

SMILES | outcome | potentiation
O=C(C1CCCCC1)N(CCN1CCCC1)c1nc2ccccc2s1 | inactive | –
Nc1nonc1C(=O)NCCN=Cc1cc(Cc2ccccc2)cc(Br)c1O | inactive | –
CC(=O)Nc1cccc(/C(C)=N/NC(=O)c2ccc(Cl)cc2Cl)c1 | inactive | –
Cn1ccnc1C(OC(=O)c1ccc(Cl)cc1)C(F)(F)F (stereo not given) | inactive | –
COc1ccc(S(=O)(=O)N2CCCC(C(=O)O)C2)cc1 (stereo not given) | inactive | –
O=C(COc1ccc(C(=S)N2CCC(Cc3ccccc3)CC2)cc1)N1CCOCC1 | inactive | –
O=C(Oc1c(-c2ccco2)oc2ccccc2c1=O)c1cccnc1 | – | 187% (active)
Cc1ccc(-c2csc(=S)[nH]2)cc1 | – | 643% (active)
Cc1ccccc1OCc1nnc(SCCN2CCCC2)n1-c1ccccc1 | inactive | –
COc1cccc(/C=N/NC(=O)C(C)n2nc(C)c([N+](=O)[O-])c2C)c1O (stereo not given) | inactive | –
NC(=NCCCCCCN=C(N)/N=C(\N)Nc1ccc(Cl)cc1)/N=C(\N)Nc1ccc(Cl)cc1 | – | 183% (active) and 216% (active)
Cc1ccc(/C=C/C(=O)C2C(=O)c3ccccc3C2=O)cc1 | – | 206% (active)
CCC1(c2ccc(Cl)cc2)NC(=S)N(c2ccc(C)c(C)c2)N1 (stereo not given) | – | 550% (active)
O=S(=O)(NC(=S)NC1CCCCC1)c1ccc(Cl)cc1 | – | 199% (active)
COc1cccc(NC(=S)NCCN2CCOCC2)c1 | – | 162% (active)
Cc1cc(NC(=O)CSc2nc(C3CC3)nc3sc(C)c(C)c23)no1 | – | 172% (active)
Cc1cccc(CNC(=O)C2CCCN(c3nn4c(=O)cc(C)nc4s3)C2)c1 (stereo not given) | inactive | –
Cc1cccc(-c2nnc(NC(=O)c3ccc(Cl)cc3)o2)c1 | – | 155% (active)
Cc1cc(N2CCN(C)CC2)nc2ccc(NC(=S)NCCCN3CCc4ccccc4C3)cc12 | inactive | –
C=C[C@@]1(C)CC(=O)[C@]2(O)[C@@]3(C)[C@@H](O)CCC(C)(C)[C@@H]3[C@H](OC(C)=O)[C@H](O)[C@@]2(C)O1 | inactive | –

SMILES | outcome | potentiation
CN1CCN(C(=O)/C(=C/c2ccccc2)c2ccccc2)CC1 | inactive | –
Cc1cccc(Nc2ccccc2C(=O)OCC(=O)N(C)C2CCS(=O)(=O)C2)c1C (stereo not given) | inactive | –
Cc1ccc(S(=O)(=O)N2CCCC(C(=O)Nc3ccc(C(=O)O)cc3)C2)cc1Cl (stereo not given) | inactive | –
Cc1cc(C(=O)OCC(=O)NCc2ccco2)c(C)n1-c1ccc(F)cc1 | – | 323% (active)
CCOC(=O)c1sc(N2N=C(C)C(N=Nc3cccc(C)c3)C2=O)nc1C (stereo not given) | – | 148% (active)
Oc1c(Br)cc(Br)cc1/C=N/c1nc2c(s1)CCCC2 | inactive | –
O=C(Nc1nnc(-c2ccc3c(c2)CCCC3)o1)c1ccccc1Cl | – | 267% (active)
CCSc1nnc(NC(=O)C2C3C=CC(C3)C2C(=O)O)s1 (stereo not given) | inactive | –
Cc1cc(/C=N\NC(=O)CC(=O)NC2CCCCC2)c(C)n1-c1cccc(Cl)c1Cl | – | 153% (active)
O=C(COc1cccnc1[N+](=O)[O-])Nc1cccc(S(=O)(=O)N2CCCCC2)c1 | inactive | –
CC1CCN(c2ccccc2NC(=S)NC(=O)c2cccs2)CC1 | inactive | –
Fc1ccc2nc(Nc3nc4c(F)cc(F)cc4s3)sc2c1 | – | 210% (active)
CCc1ccc(NC(=O)C(=O)NNC(=O)COc2cccc(OC)c2)cc1 | – | 251% (active)
CC1=CC(=O)C=C(C)C1=NOS(=O)(=O)c1ccccc1 | inactive | –
Oc1cccc2ccc(Nc3ccccn3)nc12 | inactive | –
Cc1ccc(-n2[nH]c(C)c(/C=N/N3C(=O)c4cccc5cccc(c45)C3=O)c2=O)cc1 | – | 225% (active)
O=C(Nc1ccc2[nH]c(=S)sc2c1)Nc1ccccc1F | – | 240% (active)
Cc1nc(NCCc2cnc[nH]2)c2oc3ccccc3c2n1 | inactive | –
COc1cc2c(cc1OC)CN(C(=O)COc1ccccc1[N+](=O)[O-])CC2 | inactive | –
O=C(CNC(=O)c1ccccc1)NCc1ccc(Cl)cc1 | inactive | –
